From ChEMBL document CHEMBL3988442, “University of Dundee, Small-Polar-MMV Screening Library” (2021)
Screen size: about 48,000 compounds; about 13,000 (27%) showed an effect of 50% or more. The list shows a part of the results.

System: Wolbachia pipientis
Assay: Anti-Wolbachia Cell-Based Screen
Type: functional
Design: scale not given: in the data most compounds retested in dose-response had high values
Settings: 5 µM

SMILES	Percent Effect
CCCc1cc(=O)[nH]c(-c2cccc(CN3CCCCCC3)c2)n1	2.31%
COCC(=O)N1C[C@@H](O)[C@H](N2CCN(c3ccccc3)CC2)C1	143.5%
CCc1cnc(CN(C(C)=O)C2CCN(CCS(C)(=O)=O)C2)o1 (stereo not given)	-15.83%
O=C(c1cccnc1SC/C=C/c1ccccc1)N1CC[C@H](O)C1	8.97%
O=C(O)C(F)(F)F.O=C(c1ccncc1F)N1CCc2ncnc(C3CC3)c2CC1	13.05%
CC(C)N1CC2(CCCN(c3ncc(Cl)cc3F)C2)CCC1=O (stereo not given)	-5.351%
CCOCCC(=O)NCC1CCCO1 (stereo not given)	5.918%
CC(C)c1noc(CN2CCOCC2C)n1 (stereo not given)	107.7%
Nc1no[n+]([O-])c1C(=O)NCc1ccccn1	131.2%
Cc1nc(C)n(CC2CCCN2Cc2ccccn2)n1 (stereo not given)	5.197%
CC(C)n1nc(CN2CCCC2=O)c2c1CN(C(=O)c1ccco1)C2	113.5%
CC(C)c1nnc2n1CCN(Cc1csc(CC(=O)N(C)C)n1)C2	-25.19%
O=C(O)Cc1cccc(-n2ccnc2-c2ccc(Cl)s2)c1	1.594%
O=C1CC(c2ccc(F)c(F)c2)c2snc(C(=O)O)c2N1 (stereo not given)	8.498%
O=c1[nH]nc(CCCN2CCOCC2)n1-c1ccc(F)cc1F	93.86%
Cc1ccc(CNC(=O)NCc2csc(C)n2)cn1	-1.986%
Cn1cc(NC(=O)c2ccccn2)cc(Cl)c1=O	-1.878%
Cc1cccc(C(C(=O)NCc2csc(-c3ncccn3)n2)N(C)C)c1 (stereo not given)	2.9%
CC1CN(CC2CCCC2)CCN1c1ccc2nncn2n1 (stereo not given)	-0.9162%
O=S(=O)(Cc1ccccc1CN1CC[C@H](CO)[C@H](O)C1)c1ccccc1	-17.78%
Cc1cc(C(=O)N2C[C@@H](CN3CCOCC3)C[C@H](CO)C2)nc(C)n1	-2.252%
Cc1cnn(CCCNC2Cc3ccccc3C2)c1	8.956%
CC(C)=CCCN1CCN(C)C2(CCC(=O)N(C)CC2)C1 (stereo not given)	4.747%
CCOc1ncc(NC(=O)c2ccccn2)c(OCC)n1	0.09854%
Cc1nc(CN2C[C@@H]3CN(C(=O)c4cnccn4)C[C@@H]3C2)cs1.O=C(O)C(F)(F)F	0.3524%

SMILES	Percent Effect
CCOc1nc2cnccc2n(CC(=O)NCc2ccc(C)cc2)c1=O	143.1%
CC(C)c1cc(N2CCC(N(C)C)C2)n2nccc2n1 (stereo not given)	10.32%
CC(C)c1nc(C2CCCN2Cc2ccncc2Cl)no1 (stereo not given)	81.18%
CC(C)(C)c1ncc(CNc2ccccc2Cn2cncn2)s1	1.316%
CCSc1ccc(NC(=O)NC(C)c2c(C)nn(C)c2C)cn1 (stereo not given)	-34.73%
COCCCNC(=O)c1cn(C(C)C)cc2c(=O)[nH]nc1-2	104.5%
c1ccc(CCCN2CC[C@H](c3nnc(-c4cccnc4)o3)C2)cc1	5.165%
CCc1nccn1CCCNc1nccc(-c2c(C)nn(C)c2C)n1	0.4363%
O=S(=O)(C1CC1)N1CCC2(CC1)COC(COc1ccccn1)C2 (stereo not given)	3.051%
Cc1ccc2c(c1)C1(CCN(S(C)(=O)=O)CC1)CN2C(=O)N(C)C	0.4399%
OCc1ccc(-c2nccn2CCc2nc3c(s2)CCCC3)o1	-5.43%
O=C1CN(CC[C@@H](O)c2ccccc2)CCN1c1ccccc1Cl	-4.837%
CCCOc1ccc(C(=O)N2CCN3CCNC(=O)C3C2)cc1Cl (stereo not given)	-5.744%
CC(=O)c1c(F)cccc1N1CCC(CS(N)(=O)=O)CC1	-2.597%
O=C(c1cnn2cc(CCO)cnc12)N1CCOC(C(F)(F)F)C1 (stereo not given)	-0.009577%
Cc1ccc(C(=O)N2CCc3c(CNc4ncccn4)cncc3C2)o1.Cl	96.21%
O=C(c1ccc(O)nc1)N1CCc2ccc(O)cc2C1	-1.234%
CCn1cc(NC(=O)CN2CCC(Oc3ccccc3C)CC2)c(C)n1	103.8%
CN(C)CC1CN(Cc2csc(C3CCCC3)n2)CCO1 (stereo not given)	6.428%
CCCn1nc2c(cc1=O)CN(CC(=O)Nc1cc(C)no1)CC2	-28.4%
CCC(=O)Nc1cc(Cl)ccc1C(=O)N(C)Cc1noc(CC)n1	-2.438%
COCc1nc(C(=O)N2CCCC(n3ccnc3C(C)C)C2)cs1 (stereo not given)	114%
CC(=O)N1CCC(NS(=O)(=O)c2cccnc2)CC1	4.265%
Cc1nc(CN(Cc2ccc3c(c2)OCCO3)C2CCCC2)no1	158.9%
Cc1nccc([C@@H]2C[C@@H]3CCN(S(=O)(=O)N(C)C)C[C@H]3O2)n1	88.34%
